# Assay results as given in PubChem BioAssay (Tox21).
# “And” between values parts separate entries of the source, which are not always exact repeats. Equal values may be shown once. Results filed as inconclusive are left out. A call without a number means that no potency is given here. Some structures have more than one record in an assay (separate samples or runs), and their calls can disagree. The source made the active and inactive calls. Unless noted, calls follow the shape of the dose curve; as a rule, active = well fitted curve in the direction sought with a large enough effect in the repeat runs; inconclusive = weak or mixed curves; inactive = no such curve, though single readings can be large; an effect the other way counts as inactive or inconclusive.
# Molecular target: Retinoic acid receptor RXR-alpha (Homo sapiens) (UniProt P19793)
# Experiment: qHTS assay to identify small molecule agonists of the RXR signaling pathway (AID 1159527; calls by dose curve; also: nearly all actives have a fitted effect of over 35% in size; also: potency is read from the fitted curve at half-maximal effect)
# Conditions: HEK293T RXRa-UAS-bla, beta-lactamase ratio, 16 h; series mostly up to 76.8 µM
# Outline: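 Compounds in DMSO were added to RXR-alpha-UAS-bla HEK 293T cells kept in 2% charcoal-stripped serum, and incubated 16 hr at 37 C with 5% CO2. Reporter signal came from a 2 hr B/G FRET substrate step.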
# Retinoic acid receptor RXR-alpha (Homo sapiens), sequence (P19793 whole entry, looked up): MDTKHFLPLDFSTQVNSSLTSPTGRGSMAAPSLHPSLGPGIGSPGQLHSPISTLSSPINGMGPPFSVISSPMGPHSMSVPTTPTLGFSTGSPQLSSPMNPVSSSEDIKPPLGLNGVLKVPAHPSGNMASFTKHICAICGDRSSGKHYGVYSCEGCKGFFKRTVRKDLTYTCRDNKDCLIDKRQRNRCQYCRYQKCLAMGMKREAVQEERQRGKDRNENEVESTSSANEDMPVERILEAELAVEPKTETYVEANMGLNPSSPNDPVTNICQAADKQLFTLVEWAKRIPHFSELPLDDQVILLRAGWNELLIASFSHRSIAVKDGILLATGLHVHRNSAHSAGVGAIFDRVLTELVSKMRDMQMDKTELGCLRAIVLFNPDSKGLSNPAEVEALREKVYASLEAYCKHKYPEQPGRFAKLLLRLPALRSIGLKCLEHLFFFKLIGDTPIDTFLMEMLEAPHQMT
row,SMILES,Potency
1,CCOC(=O)C(C)(C)Oc1ccc(Cl)cc1,inactive
2,O=C(O)Cc1cccc2ccccc12,inactive
3,C[C@]12CC[C@@H]3c4ccc(O)cc4C[C@@H](CCCCCCCCCS(=O)CCCC(F)(F)C(F)(F)F)[C@H]3[C@@H]1CC[C@@H]2O (stereo partly specified),inactive
4,NC(=O)N/N=C/c1ccc([N+](=O)[O-])o1,inactive and 13.8 µM (active)
5,CCCCNC(=O)NS(=O)(=O)c1ccc(N)cc1,inactive
6,CCCCCCCCCCCCCC(=O)OC(C)C,inactive
7,CCCCCCCCCCCCCCCCCC(=O)OCC(O)CO (stereo unspecified),inactive
8,NC(=O)NO,inactive
9,CC(C)Cc1ccc(C(C)C(=O)O)cc1 (stereo unspecified),inactive
10,Cc1ccc(O)c(-n2nc3ccccc3n2)c1,inactive
11,N[C@@H](Cc1c[nH]c2ccccc12)C(=O)O,inactive
12,CC1=NN(c2ccccc2)C(=O)C1,inactive

# System: not listed separately
# Experiment: qHTS assay to identify small molecule agonists of the RXR signaling pathway - cell viability counter screen (AID 1159529); also: nearly all actives have a fitted effect of over 50% in size; also: potency is read from the fitted curve at half-maximal effect
# Conditions: RXR-alpha-bla HEK293T viability, CellTiter-Glo, 16 h; series mostly up to 76.8 µM
# Outline: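 Counter screen: CellTiter-Glo luminescence. Cells: RXR-alpha-UAS-bla HEK 293T. Medium: 2% charcoal-stripped FBS. Treatment: 16 h, 37 C. Reagent incubation: 30 min, RT.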
row,SMILES,Potency
1,COCCOCCOC,inactive
2,CO[C@H]1C=CO[C@@]2(C)Oc3c(C)c(O)c4c(O)c(c(/C=N/N5CCN(C)CC5)c(O)c4c3C2=O)NC(=O)/C(C)=C\C=C[C@H](C)[C@H](O)[C@@H](C)[C@@H](O)[C@@H](C)[C@H](OC(C)=O)[C@@H]1C,inactive
3,CCOC(=O)C(C)(C)Oc1ccc(Cl)cc1,inactive
4,O=C1OC(c2ccc(O)cc2)(c2ccc(O)cc2)c2ccccc21,19.4 µM (active) and inactive
5,Cc1cccc2ccccc12,inactive
6,CCCCCCCC(=O)OCC(O)CO (stereo unspecified),inactive
7,O=C(O)Cc1cccc2ccccc12,inactive
8,C[C@]12CC[C@@H]3c4ccc(O)cc4C[C@@H](CCCCCCCCCS(=O)CCCC(F)(F)C(F)(F)F)[C@H]3[C@@H]1CC[C@@H]2O (stereo partly specified),inactive
9,NC(=O)N/N=C/c1ccc([N+](=O)[O-])o1,inactive
10,CC(O)COc1ccccc1 (stereo unspecified),inactive
11,CC(=O)OC/C=C(C)/C=C/C=C(C)/C=C/C1=C(C)CCCC1(C)C,inactive
12,CC(C)=CCC/C(C)=C/CO,inactive
13,CCCCNC(=O)NS(=O)(=O)c1ccc(N)cc1,inactive
14,CCCCCCCCCCCCCC(=O)OC(C)C,inactive
15,C1CNCCN1,inactive
16,Cc1cccc(Nc2cc(Cl)nc(SCC(=O)O)n2)c1C,inactive
17,CCCCOCCOCCOC(C)=O,inactive
18,CCCCCCCCCCCCCCCCCC(=O)OCC(O)CO (stereo unspecified),inactive
19,COc1ccc(C(=O)c2ccccc2)c(O)c1,inactive
20,Cc1cccc(C)c1O,inactive
21,NC(=O)NO,inactive
22,COc1cc(C=O)ccc1O,inactive
23,CC(C)Cc1ccc(C(C)C(=O)O)cc1 (stereo unspecified),inactive
24,NC(N)=NC(N)=NCCc1ccccc1,inactive
25,Cc1ccc(O)c(-n2nc3ccccc3n2)c1,inactive
26,O=c1cc[nH]c(=O)[nH]1,inactive
27,N[C@@H](Cc1c[nH]c2ccccc12)C(=O)O,inactive
28,OCCCc1ccccc1,inactive
29,CC1=NN(c2ccccc2)C(=O)C1,inactive
30,COC(=O)c1ccc(O)cc1,inactive

# System: not listed separately
# Experiment: qHTS assay to identify small molecule antagonists of the retinoid acid receptor (RAR) signaling pathway - cell viability counter screen (AID 1159551); also: nearly all actives have a fitted effect of over 35% in size
# Conditions: C3RL4 cells viability, ATP luminescence (CellTiter-Glo), 6 h; series mostly up to 92.4 µM
# Outline: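 C3RL4 RARE-luciferase line; cpds + retinol 1 uM final, 6 h, 37 C/5% CO2; CellTiter-Glo ATP luminescence, 30 min RT.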
row,SMILES,outcome
1,COCCOCCOC,inactive
2,CO[C@H]1C=CO[C@@]2(C)Oc3c(C)c(O)c4c(O)c(c(/C=N/N5CCN(C)CC5)c(O)c4c3C2=O)NC(=O)/C(C)=C\C=C[C@H](C)[C@H](O)[C@@H](C)[C@@H](O)[C@@H](C)[C@H](OC(C)=O)[C@@H]1C,inactive
3,CCOC(=O)C(C)(C)Oc1ccc(Cl)cc1,inactive
4,O=C1OC(c2ccc(O)cc2)(c2ccc(O)cc2)c2ccccc21,inactive
5,Cc1cccc2ccccc12,inactive
6,CCCCCCCC(=O)OCC(O)CO (stereo unspecified),inactive
7,O=C(O)Cc1cccc2ccccc12,inactive
8,C[C@]12CC[C@@H]3c4ccc(O)cc4C[C@@H](CCCCCCCCCS(=O)CCCC(F)(F)C(F)(F)F)[C@H]3[C@@H]1CC[C@@H]2O (stereo partly specified),inactive
9,NC(=O)N/N=C/c1ccc([N+](=O)[O-])o1,inactive
10,CC(O)COc1ccccc1 (stereo unspecified),inactive
11,CC(=O)OC/C=C(C)/C=C/C=C(C)/C=C/C1=C(C)CCCC1(C)C,inactive
12,CC(C)=CCC/C(C)=C/CO,inactive
13,CCCCNC(=O)NS(=O)(=O)c1ccc(N)cc1,inactive
14,CCCCCCCCCCCCCC(=O)OC(C)C,inactive
15,C1CNCCN1,inactive
16,Cc1cccc(Nc2cc(Cl)nc(SCC(=O)O)n2)c1C,inactive
17,CCCCOCCOCCOC(C)=O,inactive
18,CCCCCCCCCCCCCCCCCC(=O)OCC(O)CO (stereo unspecified),inactive
19,COc1ccc(C(=O)c2ccccc2)c(O)c1,inactive
20,Cc1cccc(C)c1O,inactive
21,NC(=O)NO,inactive
22,COc1cc(C=O)ccc1O,inactive
23,CC(C)Cc1ccc(C(C)C(=O)O)cc1 (stereo unspecified),inactive
24,NC(N)=NC(N)=NCCc1ccccc1,inactive
25,O=c1cc[nH]c(=O)[nH]1,inactive
26,N[C@@H](Cc1c[nH]c2ccccc12)C(=O)O,inactive
27,OCCCc1ccccc1,inactive
28,CC1=NN(c2ccccc2)C(=O)C1,inactive
29,COC(=O)c1ccc(O)cc1,inactive

# System: not listed separately
# Experiment: qHTS assay to identify small molecule antagonists of the retinoic acid receptor (RAR) signaling pathway (AID 1159552; also: nearly all actives have a fitted effect of over 50% in size; also: potency is read from the fitted curve at half-maximal effect)
# Conditions: C3RL4 RARE luciferase reporter, retinol-stimulated, 6 h; series mostly up to 92.4 µM
# Outline: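 Antagonism of retinol-induced RARE reporter activity was measured in C3RL4 cells. Exposure to compounds and 1 uM final retinol lasted 6 hr at 37 C, with luminescence as endpoint.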
row,SMILES,Potency
1,COCCOCCOC,inactive
2,CO[C@H]1C=CO[C@@]2(C)Oc3c(C)c(O)c4c(O)c(c(/C=N/N5CCN(C)CC5)c(O)c4c3C2=O)NC(=O)/C(C)=C\C=C[C@H](C)[C@H](O)[C@@H](C)[C@@H](O)[C@@H](C)[C@H](OC(C)=O)[C@@H]1C,inactive
3,O=C1OC(c2ccc(O)cc2)(c2ccc(O)cc2)c2ccccc21,48.6 µM (active) and inactive
4,Cc1cccc2ccccc12,inactive
5,CCCCCCCC(=O)OCC(O)CO (stereo unspecified),inactive
6,C[C@]12CC[C@@H]3c4ccc(O)cc4C[C@@H](CCCCCCCCCS(=O)CCCC(F)(F)C(F)(F)F)[C@H]3[C@@H]1CC[C@@H]2O (stereo partly specified),inactive
7,CC(O)COc1ccccc1 (stereo unspecified),inactive
8,CCCCNC(=O)NS(=O)(=O)c1ccc(N)cc1,inactive
9,CCCCCCCCCCCCCC(=O)OC(C)C,inactive
10,C1CNCCN1,inactive
11,Cc1cccc(Nc2cc(Cl)nc(SCC(=O)O)n2)c1C,inactive
12,CCCCOCCOCCOC(C)=O,inactive
13,CCCCCCCCCCCCCCCCCC(=O)OCC(O)CO (stereo unspecified),inactive
14,COc1ccc(C(=O)c2ccccc2)c(O)c1,inactive
15,Cc1cccc(C)c1O,inactive
16,NC(=O)NO,inactive
17,COc1cc(C=O)ccc1O,inactive
18,CC(C)Cc1ccc(C(C)C(=O)O)cc1 (stereo unspecified),inactive
19,NC(N)=NC(N)=NCCc1ccccc1,inactive
20,Cc1ccc(O)c(-n2nc3ccccc3n2)c1,inactive
21,O=c1cc[nH]c(=O)[nH]1,inactive
22,N[C@@H](Cc1c[nH]c2ccccc12)C(=O)O,inactive
23,OCCCc1ccccc1,inactive
24,CC1=NN(c2ccccc2)C(=O)C1,inactive
25,COC(=O)c1ccc(O)cc1,inactive
